Outcome data for 40 compounds are collected here from PubChem BioAssay (Tox21).

Calls of active or inactive are those of the source. Calls come from the whole dose curve; as a rule, active = well fitted curve in the direction sought with a large enough effect in the repeat runs; inconclusive = weak or mixed curves; inactive = flat fitted curve, though single readings scatter.

This test can be described thus: qHTS assay to test for compound auto fluorescence at 590 nm (red) in HepG2 cells (AID 720674). As to conditions: HepG2 autofluorescence, red 540/590 nm, 1 h; series mostly up to 91.3 µM. From the text:
U.S. Tox21 Program National Center for Advancing Translational Sciences [NCATS] NIH Chemical Genomics Center [NCGC] U.S. Environmental Protection Agency [EPA] National Institutes of Environmental Health Sciences [NIEHS] National Toxicology Program [NTP] U.S. Food and Drug Administration [FDA] Tox21 Assay Overview: Compound auto fluorescence often interferes with screening of the compound library against various biological targets and signaling pathways. Some of these compounds may have fluorophoric properties. Such properties may interfere with the assay outputs resulting in false positives and/or negatives. To decrease such complications and ensure the compound activities are relevant in terms of biological response, the Tox21 10K compound library was screened for auto fluorescence. From the fluorophores used as reporter signals in our screening assays, the auto fluorescence equivalencies of compounds against three fluorophores have been evaluated: Triamterene, Fluorescein and Rose Bengal sodium for blue, green and red fluorescence, respectively. The fluorescence intensities were measured using Excitation/Emission wavelengths at 405/460nm, 485/535nm and 540/590nm for blue, green and red labels, respectively. This assay includes the red fluorescence data.
Tox21 Assay Protocol Summary: 2,000 HepG2 cells in 5 uL of culture medium (MEM containing 10% FBS) per well were dispensed into black wall/clear bottom 1536-well plates using a Multidrop Combi Dispenser (ThermoFisher Scientific, Waltham, MA). The assay plates were incubated overnight at 37 C to allow cell attachment to the well bottom, followed by the transfer of 23 nL compound or DMSO vehicle by a pintool work station (Kalypsys , San Diego, CA). After the assay plates were incubated for 1 hr at 37 C and 5% CO2, fluorescence intensities in the assay plates were measured by an Envision (PerkinElmer, Shelton, CT) plate reader using three labels for measuring blue, green and red fluorescence at […] 460, 535 and 590 nm respectively.
In the case of `CCCC[N+]1(C)[C@@H]2CC(OC(=O)[C@H](CO)c3ccccc3)C[C@H]1[C@@H]1O[C@@H]12` (stereo not given in full), the outcome was inactive.
As for `CC1(C)CC(=O)CC(C)(C)N1[O]`, the compound was called inactive.
Take `C[N+]1(CCC(C(N)=O)(c2ccccc2)c2ccccc2)CCCCC1`: the outcome was inactive.
The same measure for `CC(Cc1ccccc1)NCc1ccccc1Cl` (stereo not given): “inactive”; for `C[Si](Cn1cncn1)(c1ccc(F)cc1)c1ccc(F)cc1`: “inactive”.
On to `N#CC1(N=NC2(C#N)CCCCC2)CCCCC1`, for which the outcome was inactive.
`C=CCOCC1CO1` (stereo not given): the result was inactive.
The same measure for `O=[N+]([O-])O[C@H]1CO[C@H]2[C@@H]1OC[C@H]2O[N+](=O)[O-]`: “inactive”; for `CCOP(=O)(SC(C)CC)N1CCSC1=O` (stereo not given): “inactive”.
The same measure for `NP(N)(=O)NC(=O)c1ccc(F)cc1`: “inactive”.
The same measure for `C=CCc1ccccc1O`: “inactive”; for `O=C(O)C(F)(F)C(F)(F)C(F)(F)C(F)(F)C(F)(F)F`: “inactive”.
With `CC(C)c1ccc(OP(=O)(Oc2ccc(C(C)C)cc2)Oc2ccc(C(C)C)cc2)cc1`, the compound was classed as inactive.
The same measure for `N#CC(C#N)=C(C#N)C#N`: “inactive”; for `CN(C1CCCCC1)C1CCCCC1`: “inactive”; for `CCCBr`: “inactive”.
Under `CCCCC#N` stands “inactive”; under `CCc1cnc(C2=NC(C)(C(C)C)C(=O)N2)c(C(=O)O)c1` (stereo not given), “inactive”.
Take `CCCC1CCCCN1` (stereo not given): the outcome was inactive.
For the compound `O=C1c2ccccc2C(=O)N1SC(Cl)(Cl)Cl`, the call was inactive.
The same measure for `CC(Oc1cccc(Cl)c1)C(=O)O` (stereo not given): “inactive”; for `CON(C)C(=O)Nc1ccc(Cl)cc1`: “inactive”.
Under `CN(C)N` stands “inactive”.
Under `O=C(NCNC(=O)NC1C(=O)NC(=O)N1CO)NC1C(=O)NC(=O)N1CO` (stereo not given) stands “inactive”; under `NCCc1cc(O)c(O)cc1O`, “inactive”; under `CCC1(CC)C(=O)NC(=O)NC1=O`, “inactive”.
Turning to `C=C(C)C(=O)OCCCCOC(=O)C(=C)C`, the call was inactive.
Turning to `OCC1CO1` (stereo not given), the call was inactive.
As to `COCc1cnc(C2=NC(C)(C(C)C)C(=O)N2)c(C(=O)O)c1` (stereo not given), the result was inactive.
Under `COc1cc(CC(C)N)c(OC)cc1Br` (stereo not given) stands “inactive”; under `CC(C)OC(=O)Cc1ccccc1`, “inactive”; under `O=C(CCl)CCl`, “inactive”.
Regarding `CN(C)c1ccc(N=O)cc1`, the compound was classed as inactive.
Under `CCCCCCCCCCCCCCCl` stands “inactive”; under `OCCSSCCO`, “inactive”; under `O=P(OCC(Br)CBr)(OCC(Br)CBr)OCC(Br)CBr` (stereo not given), “inactive”.
The same measure for `O=C(O)C(F)(F)C(F)(F)C(F)(F)C(F)(F)C(F)(F)C(F)(F)C(F)(F)C(F)(F)F`: “inactive”.
Take `Oc1cccc(Cl)c1`: the call was inactive.
For the compound `C1CS1`, the compound was called inactive.
`CCOP(=S)(OCC)Oc1ccc(S(C)=O)cc1` (stereo not given): the compound was classed as inactive.
